# Assay outcomes: PubChem, National Center for Advancing Translational Sciences (NCATS)
# FMDV inh = High Throughput Screening for Foot and Mouth Disease Virus Antivirals; Potency, µM (series often up to 57.9 µM), actives largely listed as inhibitors; 410,000 compounds, 1.2% hits; FMDV antiviral cell-based qHTS; AID 1159524, 2015; calls by dose curve; tested in HEK293T cells; also: read-out not given here; nearly all actives have a fitted effect of over 45% in size
# HCMV inh = qHTS Assay for inhibitors of the human cytomegalovirus (HCMV). HFF cells, HCMV-luciferase reporter, 72 h; active compounds read low. activity change, negative = inhibition, % at 57.5 µM. 410,000 compounds, 4.5% hits. AID 1259415, 2018; in the data active = activity change below about -60%; inconclusive = no clear call, values can overlap the other calls; inactive = above about -39%
#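 Two compound doses tested in HFFs infected with HCMV-luciferase, MOI 1 PFU/cell, 72 h at 37C. Lysate luminescence read with OneGlo; data normalized against buffer-only and 10uM Salinomycin inhibitor controls.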
# HCV inh = qHTS Assay for Inhibitors of Hepatitis C Virus (HCV); Huh7.5.1 HCVcc-Cre infection, luciferase reporter, 44 h; Potency, µM (titrated, usually from 41.8 µM), most hits filed as inhibitors; 340,000 compounds, 3.4% hits; AID 651820, 2012
#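 Reporter virus HCVcc-Cre (~0.5 moi) infects cells exposed to compound; seeding density 1,000 cells/well with 4 h settling beforehand. Luminescence, 15 sec read, taken 44 h post-infection following a 15 min RT substrate incubation.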
# Sm TGR inh = qHTS Assay for the Inhibitors of Schistosoma Mansoni Peroxiredoxins | Schistosoma mansoni thioredoxin glutathione reductase (TGR), Q962Y6 | purified TGR, DTNB reduction, TNB absorbance 405 nm | Potency, µM (top dose mostly 114 µM), hits mostly inhibitors | 360,000 compounds, 3% hits | AID 485364, 2010; also: nearly all actives have a fitted effect of over 60% in size
#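 Kinetic colorimetric format: TGR-catalysed, NADPH-driven DTNB reduction monitored via TNB absorbance. Enzyme dispensed at 20 nM; compound exposure 15 min at room temperature before reaction start.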
# Vaccinia mCherry = qHTS for Stage-Specific Inhibitors of Vaccinia Orthopoxvirus: mCherry Reporter Primary qHTS; Vaccinia virus mCherry reporter infection, fluorescence; Potency, µM (top dose mostly 36.5 µM), usual class: inhibitors; 310,000 compounds, 0.63% hits; AID 720579, 2013; calls by dose curve; tested in A549 cells; also: nearly all actives have a fitted effect of over 35% in size
# Vaccinia Venus = qHTS for Stage-Specific Inhibitors of Vaccinia Orthopoxvirus: Venus Reporter Primary qHTS; Vaccinia virus Venus reporter expression, fluorescence; Potency, µM (doses to about 36.5 µM), usual class: inhibitors; 330,000 compounds, 0.46% hits; calls by dose curve; tested in A549 cells; also: nearly all actives have a fitted effect of over 30% in size
# Hits are given with their value; - = inactive; ? = inconclusive; . = not tested or not shown; ! = repeats disagree; [ ] = remark or other dose. A selection: hits, their analogues and other compounds. The true share with any hit is near 9.3%. Unless noted, calls follow the shape of the dose curve; as a rule, active = well fitted curve in the direction sought with a large enough effect; inconclusive = small, poorly fitted or top-dose-only effect, or another doubt; inactive = no such curve, though single readings can be large; an effect the other way counts as inactive or inconclusive.
SMILES,FMDV inh,HCMV inh,HCV inh,Sm TGR inh,Vaccinia mCherry,Vaccinia Venus
C=C(C)C1(O)OC(=O)C=C1OC (configuration not stated),-,-,-,6.31µM,-,-
O=c1[nH]c(CSc2ncccn2)nc2c1cnn2-c1ccccc1,-,-,-,-,-,-
COc1ccc(CC(=O)n2[nH]c(=O)ccc2=O)cc1OC,-,-,-,0.562µM,-[7.34 µM],-[7.34 µM]
CC(=O)c1cccc(NC(=O)CN2C(=O)c3ccccc3Sc3ncccc32)c1,39.8µM,-,.,-,-,-
O=C1NC(=O)N(Cc2ccco2)C(=O)/C1=C/C=C/c1ccco1,?,?,-,2µM,-,-
CCOc1ccc2nc(Cl)c(C3CC(c4ccco4)=NN3S(C)(=O)=O)cc2c1 (configuration not stated),-,-,?,32µM,-,-
Cc1ccc(C(=O)NCC(c2ccc3c(c2)OCO3)N2CCOCC2)cc1 (configuration not stated),-,-,.,-,-,-
CCOc1ccc(NS(=O)(=O)c2ccc(C(=O)NCC(c3ccco3)N3CCCCC3)cc2)cc1 (configuration not stated),-,-,.,.,-,-
CCC(CC)C(=O)Nc1cccc(/C(C)=N\NC(=O)c2ccc(C)s2)c1,-,-,?,-,-,?
CCOC(=O)c1c(NC(=S)N2CCCCC2)sc2c1CCN(C(=O)OCC)C2,-,-97.6,-,-,-,-
CCOC(=O)c1ccc(N2C(=O)CC(N3CCC(C#N)(c4ccccc4)CC3)C2=O)cc1 (configuration not stated),?,-,-,45µM,-,-
Cc1ccc2cc(CN(Cc3ccco3)Cc3nnnn3Cc3ccco3)c(=O)[nH]c2c1,.,.,.,.,-,-
Nc1nc2nccc(-c3ccco3)n2n1,-,-,-,-,-,-
Cc1cccc(Nc2nc(OCC#N)nc(N(C)C)n2)c1,-,-,-,-,-,-
Cc1cc(C(=O)COc2cc(F)ccc2[N+](=O)[O-])c(C)n1CC1CCCO1 (configuration not stated),-,-65.7,-,.,.,.
CC(=O)n1c2ccccc2c2ccccc21,-,-,?,-,-,-
COc1ccc(CCNC(=O)c2ccc3c(c2)N(Cc2ccc(F)cc2)C(=O)CS3)cc1OC,?,-65.6,.,-,-,-
CCOC(=O)N1CCC(NC(=O)CS(=O)(=O)Cc2nc(-c3cccc(OC)c3)oc2C)CC1,-,-,?,-,.,.
CCOC(=O)N1CCC(NC(=O)Cn2cc3c(n2)CCCC3)CC1,-,-,-,-,-,-
Cc1ccc(OCc2cc(C(=O)N3CCC(Oc4cccnc4)CC3)no2)cc1C,-,-,-,-,.,.
COc1ccc(S(=O)(=O)N2c3ccccc3OCC2c2ccccc2)cc1 (configuration not stated),13µM,?,?,-,.,.
CC(=O)c1ccc(OC2OCCOC2Oc2ccc(C(C)=O)cc2)cc1 (configuration not stated),-,?,-,-,.,.
COc1ccc(-c2cc(C(=O)N(C)CC(=O)Nc3ccccc3Br)c3ccccc3n2)cc1OC,-,-,20µM,-,-,-
COCCCN1C(=O)C(CC(=O)NCCN2CCOCC2)CC(C(=O)N2CCCCCC2)=C1C (configuration not stated),-,-,.,.,-,-
Clc1cccc(Cl)c1CNc1ccc(N2CCCC2)cc1,-,-77.5,?,?,-,-
Oc1[nH]c2ccc(Br)cc2c1N=NC(=S)NCC1CCCO1 (configuration not stated),-,?,11.2µM,-,-,-
